Records with an inconclusive call do not appear. Entries that show only a call come without a potency. Active and inactive are the calls of the source. Calls follow the shape of the dose curve; as a rule, active = well fitted cell-killing curve with a large enough effect; inconclusive = small, poorly fitted or top-dose-only effect, or effect the other way; inactive = flat fitted curve, though single readings scatter.
Potency is read from the fitted curve at half-maximal effect.

The first assay deals with PA-1. The experiment in a line: Primary qHTS to identify gynecologic anti-cancer compounds using libraries of approved drugs and bioactive compounds (AID 1345084). Also: nearly all actives have a fitted effect of over 55% in size. Particulars: Gynecologic cancer cell panel viability, ATPlite luminescence, 48 h; series mostly up to 57.5 µM. The procedure, abridged:
(§1)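 48 h compound exposure at 37 C, 5% CO2; five-point qHTS. ATPlite luminescence readout of cell ATP.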
In the case of `COc1ccc(N2CCOCC2)c2sc(NC(=O)N3CCC(C)(O)CC3)nc12`, the Potency result was “inactive”.

In the case of `CCC(COC)n1nnc2c(Nc3ccc(OC)cc3C)nc(C)cc21` (stereo not given), the Potency entry was “inactive”.

On to `CC(=O)OC1C[C@@]2(C)[C@@H](CC[C@@H](C)[C@]23Cc2c(O)cc4c(c2O3)CNC4=O)C(C)(C)[C@@H]1O` (stereo not given in full), for which the Potency entry is “inactive”.

In the case of `OC/C=C/C=C/[C@H]1Cc2cc(O)cc(O)c2O1`, the Potency entry is “inactive”.

Take `C/C=C/C1=CC2=C(CO1)C(=O)C(C)(O)C(OC(=O)c1c(C)cc(OC)cc1O)C2` (stereo not given): the Potency entry is “inactive”.

A further assay deals with SKOV3. The assay is described as above. Particulars: Gynecologic cancer cell panel viability, ATPlite luminescence, 48 h; series mostly up to 57.5 µM. The gist of the method: as §1
For orientation: In ATP-based viability assays light output follows the ATP content of the culture.
`C=C1[C@@H]2CC[C@@H]3[C@@](CCC4C(C(=O)O)(C(=O)O)C[C@@H](O[C@@H]5O[C@H](CO)[C@@H](O)[C@H](O)[C@H]5OC(=O)CC(C)C)C[C@]43C)(C2)[C@H]1O` (stereo not given in full): the Potency entry is “inactive”.

With `C[C@@H]1CC[C@]2(C(=O)O[C@@H]3O[C@H](CO)[C@@H](O)[C@H](O)[C@H]3O)CC[C@]3(C)C(=CCC4[C@@]5(C)C[C@@H](O)[C@H](O)[C@](C)(C(=O)O)C5CC[C@]43C)[C@@H]2[C@]1(C)O` (stereo not given in full), the Potency entry is “inactive”.

For the molecule `C=C1CN(Cc2ccc(C(=O)Nc3ccccc3N)cc2)C(=O)c2ccccc21`, the Potency was 1410 nM (active).

With `COc1ccc(C(=O)n2c(C)c(Cc3cccc(O[C@@H](C)C(=O)O)c3)c3cc(OC(F)(F)F)ccc32)cc1`, the Potency entry was “inactive”.

`CCOC(=O)C(CCc1ccccc1)NC(C)C(=O)N1C(=O)N(C)CC1C(=O)O` (stereo not given): the Potency result is “inactive”.

Regarding `CC(/C=C/C1=CC2=CC(=O)C(C)(O)C(O)C2=CO1)=C\C(C)CCO` (stereo not given), the Potency entry is “inactive”.

Regarding `CO[C@H]1C[C@@H]2CC[C@@H](C)[C@@](O)(O2)C(=O)C(=O)N2CCCC[C@H]2C(=O)O[C@H]([C@H](C)C[C@@H]2CC[C@H](n3cnnn3)[C@H](OC)C2)CC(=O)[C@H](C)/C=C(\C)[C@@H](O)[C@@H](OC)C(=O)[C@H](C)C[C@H](C)/C=C/C=C/C=C/1C`, the Potency entry was “inactive”.

For `CCN1CCN(Cc2ccc(NC(=O)c3ccc(C)c(/C=C/c4cnc5[nH]ccc5c4OC)c3)cc2C(F)(F)F)CC1`, the Potency is 8910 nM (active).

As for `CNC(=S)NS(=O)(=O)c1cc(CCNC(=O)c2cc(Cl)ccc2OC)ccc1OC`, the Potency result is “inactive”.

`COc1ccc(CC2NCCc3c2[nH]c2ccc(C)cc32)cc1OC` (stereo not given): the Potency entry was “inactive”.

For `O=C(/C=C/c1cccc(S(=O)(=O)Nc2ccccc2)c1)NO`, the Potency is 11200 nM (active).

For `C=C[C@]1(C)C[C@H](O)[C@@H]2[C@H](OC(=O)[C@@H]2C)C1/C(C)=C/O[C@@H]1O[C@H](CO)[C@@H](O)[C@H](O)[C@H]1O` (stereo not given in full), the Potency result is “inactive”.

As to `C[C@H](NC(c1cccc(C[P+](=O)O)c1)[C@H](C)O)c1ccc(Cl)c(Cl)c1` (stereo not given in full), the Potency result was “inactive”.

As to `O=C(N/N=C/c1ccc(O)c(O)c1)c1cc2ccccc2cc1O`, the Potency result is “inactive”.

For `COC(=O)C[C@H]1[C@]2(C)C3=C(C)[C@H](c4ccoc4)C[C@H]3O[C@@H]2[C@H](OC(C)=O)C2[C@](C)(C(=O)OC)C=CC(=O)[C@@]21C` (stereo not given in full), the Potency result was “inactive”.

For the molecule `COc1ccc(N2CCOCC2)c2sc(NC(=O)N3CCC(C)(O)CC3)nc12`, the Potency result is “inactive”.

In the case of `OC/C=C/C=C/[C@H]1Cc2cc(O)cc(O)c2O1`, the Potency entry is “inactive”.

The test system of a further assay is Tov-21-G. Described as above. Particulars: Gynecologic cancer cell panel viability, ATPlite luminescence, 48 h; series mostly up to 57.5 µM. The procedure, abridged: as §1
In the case of `C=C1[C@@H]2CC[C@@H]3[C@@](CCC4C(C(=O)O)(C(=O)O)C[C@@H](O[C@@H]5O[C@H](CO)[C@@H](O)[C@H](O)[C@H]5OC(=O)CC(C)C)C[C@]43C)(C2)[C@H]1O` (stereo not given in full), the Potency result is “inactive”.

Regarding `N[C@@]1(C(=O)O)CC[C@H]2[C@H](C(=O)O)[C@H]21`, the Potency entry was “inactive”.

Turning to `C[C@@H]1O[C@@H](O[C@H]2[C@@H]3C=CO[C@@H](O[C@@H]4O[C@H](CO)[C@@H](O)[C@H](O)[C@H]4O)[C@@H]3[C@@]3(CO)O[C@@H]23)[C@H](OC(=O)/C=C/c2ccccc2)[C@H](O)[C@H]1O`, the Potency result is “inactive”.

On to `C[C@@H]1CC[C@]2(C(=O)O[C@@H]3O[C@H](CO)[C@@H](O)[C@H](O)[C@H]3O)CC[C@]3(C)C(=CCC4[C@@]5(C)C[C@@H](O)[C@H](O)[C@](C)(C(=O)O)C5CC[C@]43C)[C@@H]2[C@]1(C)O` (stereo not given in full), for which the Potency result is “inactive”.

For the molecule `COc1ccc(C(=O)n2c(C)c(Cc3cccc(O[C@@H](C)C(=O)O)c3)c3cc(OC(F)(F)F)ccc32)cc1`, the Potency entry was “inactive”.

For `C[C@@H]1O[C@@H](O[C@@H]2[C@@H](O)[C@H](O[C@H]3CC[C@@]4(C)C(CC[C@]5(C)C4CC=C4[C@@H]6CC(C)(C)CC[C@]6(C(=O)O[C@@H]6O[C@H](CO)[C@@H](O)[C@H](O)[C@H]6O)CC[C@]45C)C3(C)C)O[C@H](C(=O)O)[C@H]2O)[C@H](O)[C@H](O)[C@H]1O` (stereo not given in full), the activity change, negative = cytotoxicity was 1.47% [at 11.6 µM] (inactive).

Regarding `CCOC(=O)C(CCc1ccccc1)NC(C)C(=O)N1C(=O)N(C)CC1C(=O)O` (stereo not given), the Potency entry is “inactive”.

Take `CC1=CCC2C(C)(C)CCC[C@]2(C)[C@@]12CC[C@](C)(CC(=O)O)O2` (stereo not given in full): the Potency entry was “inactive”.

Consider `CC1CCC2C(C)(C)[C@@H](O)CC[C@]2(C)C12Cc1c(O)cc3c(c1O2)CN(C(CCC(=O)O)C(=O)O)C3=O` (stereo not given in full), for which the Potency result was “inactive”.

As for `Cc1cc(NC(=O)Nc2ccc(F)c(F)c2)n(-c2ccccc2)n1`, the Potency entry is “inactive”.

As for `CC(/C=C/C1=CC2=CC(=O)C(C)(O)C(O)C2=CO1)=C\C(C)CCO` (stereo not given), the Potency entry is “inactive”.

`Cn1c(=O)cc(N2CCCC(N)C2)n(Cc2cc(F)ccc2C#N)c1=O` (stereo not given): the Potency result was “inactive”.

Regarding `CCN1CCN(Cc2ccc(NC(=O)c3ccc(C)c(/C=C/c4cnc5[nH]ccc5c4OC)c3)cc2C(F)(F)F)CC1`, the Potency is 2510 nM (active).

On to `COc1c(Nc2ncc(Cl)c(N[C@H]3[C@@H](C(N)=O)[C@@H]4C=C[C@H]3C4)n2)ccc2c1CC[C@@H](N1CCOCC1)CC2`, for which the Potency entry was “inactive”.

Regarding `CNC(=S)NS(=O)(=O)c1cc(CCNC(=O)c2cc(Cl)ccc2OC)ccc1OC`, the Potency result was “inactive”.

With `COc1ccc(CC2NCCc3c2[nH]c2ccc(C)cc32)cc1OC` (stereo not given), the Potency entry was “inactive”.

Take `Cc1cccc(C)c1-n1c(=O)c2cnc(Nc3ccc(N4CCN(C)CC4)cc3)nc2n2c3ccccc3nc12`: the Potency was 398 nM (active).

Regarding `C=C[C@]1(C)C[C@H](O)[C@@H]2[C@H](OC(=O)[C@@H]2C)C1/C(C)=C/O[C@@H]1O[C@H](CO)[C@@H](O)[C@H](O)[C@H]1O` (stereo not given in full), the Potency entry was “inactive”.

For `C[C@H](NC(c1cccc(C[P+](=O)O)c1)[C@H](C)O)c1ccc(Cl)c(Cl)c1` (stereo not given in full), the Potency entry was “inactive”.

With `CO[C@H]1C[C@@H]2CC[C@@H](C)[C@@](O)(O2)C(=O)C(=O)N2CCCC[C@H]2C(=O)O[C@H]([C@H](C)C[C@H]2CC[C@@H](OP(C)(C)=O)[C@H](OC)C2)CC(=O)[C@H](C)/C=C(\C)[C@@H](O)[C@@H](OC)C(=O)[C@H](C)C[C@H](C)/C=C/C=C/C=C/1C`, the Potency entry is “inactive”.

As for `CC(C)=CCC/C(C)=C/CO[C@@H]1O[C@H](CO)[C@@H](O)[C@H](O)[C@H]1O`, the Potency result is “inactive”.

Regarding `O=C(O)CCCCCC[C@H]1C(=O)NC(=O)N1CC[C@@H](O)C1CCCCC1`, the Potency result was “inactive”.

For the molecule `CCC(O)(C(=O)OCc1ccccc1NC(=O)CCC(=O)O)C(C)O` (stereo not given), the Potency result was “inactive”.

Take `COC(=O)C[C@H]1[C@]2(C)C3=C(C)[C@H](c4ccoc4)C[C@H]3O[C@@H]2[C@H](OC(C)=O)C2[C@](C)(C(=O)OC)C=CC(=O)[C@@]21C` (stereo not given in full): the Potency result is “inactive”.

With `C=C(C(=O)O)[C@H]1C[C@]2(C)[C@@H](O)CC[C@]23O[C@H]1C[C@@H]3C`, the Potency result is “inactive”.

For `COc1c(/C=C/C(C)(C)O)ccc2c1C(=O)OCc1cc(C)cc(O)c1O2`, the Potency entry was “inactive”.

Consider `Cc1cc(C)c(CNC(=O)c2cc(-c3ccc(CN4CCOCC4)cc3)cc3c2cnn3C2CCCC2)c(=O)[nH]1`, for which the Potency result is “inactive”.

With `O=C(O)c1ccc(CN2CCC(CN[C@@H]3C[C@H]3c3ccccc3)CC2)cc1`, the Potency result is “inactive”.

As to `COc1ccc(N2CCOCC2)c2sc(NC(=O)N3CCC(C)(O)CC3)nc12`, the Potency result is “inactive”.

As for `CCC(COC)n1nnc2c(Nc3ccc(OC)cc3C)nc(C)cc21` (stereo not given), the Potency result was “inactive”.

With `CC(=O)OC1C[C@@]2(C)[C@@H](CC[C@@H](C)[C@]23Cc2c(O)cc4c(c2O3)CNC4=O)C(C)(C)[C@@H]1O` (stereo not given in full), the Potency result was “inactive”.

Turning to `OC/C=C/C=C/[C@H]1Cc2cc(O)cc(O)c2O1`, the Potency result is “inactive”.

For the molecule `C/C=C/C1=CC2=C(CO1)C(=O)C(C)(O)C(OC(=O)c1c(C)cc(OC)cc1O)C2` (stereo not given), the Potency entry was “inactive”.

The values are drawn from PubChem BioAssay (NCATS).
